# In the library only some 3.8% were active in any assay of this set; here they are far more common.
# GLS inh: glutaminase GLS (human) inhibition; O94925; GLS enzymatic activity, qHTS titration; Potency, µM (highest dose often 45.5 µM), hits mostly inhibitors; actives 0.21% (n = 410,000); AID 624170
#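 Two-point fluorescence kinetic (t0, 30 min RT) for hKGA; glutamate detected via glutamate oxidase–HRP–Amplex Red. Substrate: 1 mM L-glutamine solution; buffer 45 mM KH2PO4, pH 8.2.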
# Sfp PPTase inh: blocks B. subtilis Sfp PPTase activity | Q9F4F7 | Biochemical Sfp PPTase activity, qHTS | Potency, µM, most hits filed as inhibitors | actives 3.5% (n = 310,000);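 also: the enzyme is Sfp with the accession as filed and its product quenches rhodamine fluorescence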
#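 With Hepes-Na pH 7.6 buffer containing 10 mM MgCl2, Sfp (15 nM) modified BHQ-2-YbbR (12.5 uM) using rhodamine-CoA (5 uM). Two reads 30 minutes apart at 525/598 nm yielded each well's rate.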
# TrxR1 substrate: substrates of rat thioredoxin reductase 1 | O89049 | purified TrxR1 substrate turnover, NADPH consumption readout | Potency, µM (series often up to 114 µM) | actives 0.01% (n = 390,000); also: nearly all actives have a fitted effect of over 50% in size
#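 Rat TrxR1, dispensed at 90 nM, was prereduced with 400 uM NADPH (final) for 5 min at ~22 deg C, then incubated with compound 15 min before 400 uM selenite. A first-read NADPH fluorescence drop versus no-compound background flagged substrates.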
# GCN5L2 inh: GCN5L2 (KAT2A) acetyltransferase inhibition | Potency, µM (top dose mostly 58.9 µM), hits mostly inhibitors | GCN5L2 HAT assay, ThioGlo1 CoA-SH fluorescence | Q92830 | actives 0.21% (n = 390,000)
#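 GCN5L2 (20 nM) in 50mM HEPES pH 7.5, 0.1mM EDTA, 0.01% Tween-20 preincubated 15 min with compounds at room temperature. Reaction started with H3(1-25) 75uM, acetyl-CoA 70uM, ThioGlo1 50uM; CoA-thiol fluorescence (Ex340/Em540) read at 0 and 20 min.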
# TrxR1 inh: rat TrxR1 inhibition | O89049 | recombinant rTrxR1, NADPH fluorescence consumption, selenite substrate | Potency, µM (top dose mostly 114 µM), most hits filed as inhibitors | actives 1% (n = 390,000) | AID 588453; also: nearly all actives have a fitted effect of over 65% in size
#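 Rat TrxR1 (90 nM in the dispensed reagent) was pre-reduced with 400 uM NADPH for 5 min at room temperature, then incubated with compound for 15 min. After 400 uM selenite was added, NADPH fluorescence (Ex 340/Em 450 nm) was followed for 8 min.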
# VDR inh: inhibitors of human vitamin D receptor. actives 0.93% (n = 400,000). Potency, µM, usual class: inhibitors. VDR-SRC2-3 peptide fluorescence polarization, 2 h. P11473
# Target sequence (P11473 whole entry, looked up): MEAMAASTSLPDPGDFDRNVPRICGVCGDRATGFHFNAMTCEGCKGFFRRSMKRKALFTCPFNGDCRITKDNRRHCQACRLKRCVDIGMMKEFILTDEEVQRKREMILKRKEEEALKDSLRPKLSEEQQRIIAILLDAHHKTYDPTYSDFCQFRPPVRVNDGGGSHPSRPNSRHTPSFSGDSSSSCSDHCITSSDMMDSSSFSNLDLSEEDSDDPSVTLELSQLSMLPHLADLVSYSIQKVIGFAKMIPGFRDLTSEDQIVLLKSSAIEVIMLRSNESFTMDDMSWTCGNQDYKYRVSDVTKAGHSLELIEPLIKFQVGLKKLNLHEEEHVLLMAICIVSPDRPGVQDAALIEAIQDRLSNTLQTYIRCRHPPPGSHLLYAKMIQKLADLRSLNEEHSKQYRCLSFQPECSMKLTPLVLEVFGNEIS
#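 After 23 nl compound addition and a short centrifugation, plates sat for 2 hours at ambient temperature; polarization of fluorescence then indicated loss of VDR binding to peptide SRC2-3.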
# Hits are given with their value; – = inactive; ? = inconclusive; · = no result given; ! = a repeat was not active; [ ] = dose if it differs, or a comment. Calls follow the shape of the dose curve; as a rule, active = well fitted curve in the direction sought with a large enough effect; inconclusive = small, poorly fitted or top-dose-only effect, or another doubt; inactive = no such curve, though single readings can be large; an effect the other way counts as inactive or inconclusive.
SMILES,GLS inh,Sfp PPTase inh,TrxR1 substrate,GCN5L2 inh,TrxR1 inh,VDR inh
O=C1C=CC(=O)N1c1ccc(OC(F)F)cc1,–,?,–,?,1.12µM,15.8µM
CCOC(=O)/C(=C\c1cn(C)c2ccccc12)[N+](=O)[O-],?,–,–,–,17.8µM,50.1µM
O=C(N/N=C/c1ccccn1)C1CC1,–,79µM,–,–[0.501 µM],–,–
OCC1OC(n2cnc3c(=S)nc[nH]c32)C(O)C1O (configuration not stated),–,3.5µM,–,–,–,–
CCOc1nc2cccc(C(=O)OC(C)OC(=O)OC3CCCCC3)c2n1Cc1ccc(-c2ccccc2-c2nn[nH]n2)cc1 (configuration not stated),·,–,·,20µM,·,45µM
CCOC(=O)c1sc(NC(=O)CSc2nc(C)cc(-c3ccccc3)n2)c(C#N)c1C,–,8.91µM,–,–,–,–
Cc1ccc(C)c(Cn2nnc3c(=O)[nH]c(C4CCCN(C(=O)C5CCCCC5)C4)nc32)c1 (configuration not stated),–,50.1µM,–,–,–,–
O=C(NN=Cc1ccccc1O)C1CC1,–,·,–,·,–,–
O=C(NCc1ccncc1)C(=O)Nc1nc2ccccc2s1,–,–,–,–,–,–
CC(=O)Nc1nc(=O)c2ccccc2s1,–,?,–,–,–,?
COc1ccccc1C(=O)Nc1ccc2c(c1)OCO2,–,–,–,–,–,–
O=C(COc1ccccc1)Nc1nc(-c2ccncc2)cs1,–,50µM,–,–,–,–
COc1cccc(OC)c1OCCCCCCN1CCN(C)CC1,–,–,–,–,–,–
COc1cccc(/C=C2/CCC(CN(C)C)C2=O)c1 (configuration not stated),–,·,–[11.4 µM],·,1.1µM,40µM
Cc1nnc(SCC2=C(C(=O)O)N3C(=O)C(NC(=O)Cn4ncc(Cl)c4C)C3SC2)s1 (configuration not stated),?,28µM,–,–,22µM,–
c1ccc(-c2csc(Nc3cccnc3)n2)cc1,?,32µM,–,–,–,–
O=C(NC1CC1)c1sc2cc([N+](=O)[O-])ccc2c1Cl,–,–,–,–,?,–
Cc1oc(C(=O)O)cc1CSCc1ccoc1C(=O)O,?,–,–,–,–,–
Cc1cc(C)c(S(=O)(=O)N2CCN(C(=O)N3CCCCC3)CC2)c(C)c1,–,–,–,–,–,–
COc1ccc(C)cc1Nc1nc(-c2c[nH]c3ccccc23)cs1,–,28.2µM,–,–,–,–
CCOc1ccc(-c2cc(C(=O)Nc3ccc(F)cc3)[nH]n2)c(C)c1,–,·,·,·,·,·
COC1=CC(=O)c2ccccc2C1=O,–,·,–,–,?,–
COc1cc(CN2CCCCCC2)c([N+](=O)[O-])cc1OC,–,63.1µM,–,–,–[2.29 µM],–
CCSc1ccccc1C(=O)Nc1cc(OC)c(OC)c(OC)c1,–,15.8µM,–,–,–,–
COc1cc(/C=N/NC(=O)c2cc(-c3ccco3)nc3ccccc23)cc(OC)c1O,–,–,–,–,12.6µM,–
SMILES,GLS inh,Sfp PPTase inh,TrxR1 substrate,GCN5L2 inh,TrxR1 inh,VDR inh
CCc1nc(NCC(C)C)c(C#N)c2c1COC(C)(C)C2,–,–,–,–,–,–
COc1ccc(C(=O)NC(=S)N2CCC(C)CC2)cc1,–,–,–,–,–,–
CN(Cc1ccco1)c1ncnc2ccc(-c3cccc(NS(C)(=O)=O)c3)cc12,·,–,·,–,·,?
O=[N+]([O-])c1ccc(/C([O-])=C(/C(=S)NCc2ccco2)[n+]2ccccc2)cc1,–,8.9µM,–,–,–,–
Cc1cc2[nH]c(=S)[nH]c2cc1C,–,35µM,–,–,–,–
CCOC(=O)c1c(-c2ccccc2)csc1NC(=O)c1ccc(S(=O)(=O)N2CC(C)OC(C)C2)cc1 (configuration not stated),–,–,–,–,–,–
Cc1ccc(CNC(=O)CSc2c3c(nc4cc(Cl)ccc24)CCCC3)o1,–,18µM,–,–,14µM,?
CCOC(=O)N1CCN(c2cc(NCCC(=O)O)c3c4c(onc24)-c2ccccc2C3=O)CC1,17.8µM,–,–,?,–,?
Cc1cc(=O)n2nc(N3CCC(C(=O)Nc4cccc(Cl)c4C)CC3)sc2n1,–,–,–,–,–,–
Cc1ccc(NC(=O)/C=C\C(=O)NCC(=O)O)cc1C,–,–,–,–,45µM,–
CCOc1cc(C2C(C#N)=C(N)Oc3n[nH]c(-c4ccncc4)c32)cc([N+](=O)[O-])c1O (configuration not stated),–,79µM,–,–,–,–
COc1ccc(-n2cccc2/C=C/[N+](=O)[O-])cc1,–,?,–,–,10µM,?
Cc1cc(/C=C2\SC(=S)NC2=O)c(C)n1-c1ccc(O)cc1,–,44.7µM,–,–,?,–
COc1ccc(CC(=O)N/N=C/c2ccc(-c3cccc(C(=O)O)c3)o2)cc1OC,–,14µM,–,–,–,–
O=C(Cn1nc(-c2ccco2)ccc1=O)Nc1cc(C(F)(F)F)ccc1Cl,–,–,–,–,–,–
COc1cc(/C=N/n2c(-c3cc(C)[nH]n3)n[nH]c2=S)cc(OC)c1O,?,28µM,–,–,?,–
CCc1nnc(NC(=O)C2CC(=O)N(C3CCCC3)C2)s1 (configuration not stated),–,–,–,–,–,–
CC(C)(C)SCCNC(=O)c1ccc(Cl)c(S(=O)(=O)N2CCOCC2)c1,–,·,–,·,–,–
CC1=C(C(N)=O)C(c2cccc(OCc3ccccc3)c2)n2nnnc2N1 (configuration not stated),–,–,–,–,–,–
N#C/C(=C/c1ccc([N+](=O)[O-])cc1)C(N)=O,–,–,–,–,–,79µM
Clc1ccccc1-c1nn2c(COc3ccccc3)nnc2s1,–,?,–,–,–,–
O=C(Nc1ccccc1C(=O)NCc1cccnc1)c1ccccc1Cl,–,–,–,–,–,–
N#C/C(=C\c1ccccc1)C(=O)N1CCN(c2ccccc2F)CC1,–,–,–,–,–,45µM
Cc1nc(NC(=O)c2ccccc2)sc1Cc1ccc2c(c1)OCO2,–,–,–,–,–,–
S=C(Nc1cccnc1)Nc1cccc2cnccc12,–,11.2µM,–,–,–,?
SMILES,GLS inh,Sfp PPTase inh,TrxR1 substrate,GCN5L2 inh,TrxR1 inh,VDR inh
Cc1ccc(CNC(C)(C)CO)cc1,–,–,–,–,–,–
OC1C[N+]2(CCCCC2)C1,–,–,–,–,–,–
S=c1[nH]nc(-c2ccc(Cl)cc2)n1/N=C/C=C/c1ccco1,–,56µM,–,–,–,–
C=CCSC1=C(C#N)C(c2ccccc2OCC)CC(=O)N1 (configuration not stated),–,70.8µM,–,–,–,–
CC(C)(C)c1n[nH]c2c1CCCC2,–,–,–,–,–,–
CNC(=O)[C@@]1(C)C=C[C@@H](Cc2ccccc2)N1C(C)=O,·,–,·,·,·,·

# Screens as filed in PubChem BioAssay.
